Inconclusive results are not listed. Activity calls are given as the source filed them. Unless noted, calls come from the whole dose curve; as a rule, active = well fitted curve in the direction sought with a large enough effect; inconclusive = small, poorly fitted or top-dose-only effect, or another doubt; inactive = no such curve, though single readings can be large; an effect the other way counts as inactive or inconclusive.

These results are taken from PubChem BioAssay (NCATS).

Test [1] in a line: Validation of Assay for Modulators of Lamin A Splicing (AID 1459; active = well fitted curve in the direction sought with a large enough effect in the signal ratio; the % refers to the signal ratio;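 note: cells exposed to compound for two days before reading; 0% is about no effect; ratio rise marks activators and ratio drop marks inhibitors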). In outline: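 Splicing correction is reported by an EGFP-containing lamin A minigene in stably transfected S3 HeLa cells, while DsRed2 controls for viability and nonspecific signal. Cells are exposed to compounds for 48 hrs before the GFP over RFP ratio is taken.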
The target of test [2] is DNA repair nuclease/redox regulator APEX1 (Homo sapiens) (UniProt P27695). Briefly: qHTS Validation Assay for Inhibitors of the Human Apurinic/apyrimidinic Endonuclease 1 (APE1) (AID 1705;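 note: TAMRA fluorescence gain over two minutes as APE1 cuts a quenched THF abasic duplex; % is set by controls: 0 for no effect and ±100 for the full control effect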). The method, boiled down:
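Endonuclease activity of human APE1 is followed as dequenching when the enzyme incises a tetrahydrofuran abasic site in a short duplex labelled 5'-TAMRA/3'-BHQ-2 (50 nM final), after 15 min enzyme–compound preincubation at room temperature.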
In general terms: Quantitative high-throughput screening tests each substance at several concentrations.

Test [3] in a line: Counterscreen for APE1 Inhibitors: Fluorescent Dye Displacement Validation Assay (AID 1707).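 Note: plate controls were ThO with dsDNA and no compound for no effect and ThO without dsDNA for full effect.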 The method, boiled down: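 Counterscreen flags promiscuous DNA binders: compounds displacing ThO from duplex DNA (abasic THF site, 50 nM) reduce 540 nm emission (480 nm excitation). ThO 250 nM final; Tris-HCl pH 7.5 with NaCl, MgCl2 and Tween-20.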
A general note: The purpose of a counterscreen is to sort out artefacts and off-target activity.

Test [4] addresses Endonuclease 4 (Escherichia coli (strain K12)) (UniProt P0A6C1). Kind of test: Counterscreen for APE1 Inhibitors: qHTS Validation Assay for Inhibitors of Endonuclease IV (AID 1708). Note: % is set by controls: 0 for no effect and ±100 for the full control effect. In outline: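 Conditions: 2 nM enzyme, 50 nM TAMRA/BHQ-2 substrate, pH 7.5 Tris buffer with 2 mM MgCl2, RT. Compound preincubation 15 min; readout three fluorescence reads 60 s apart, third-minus-first.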

Test [5] is described as follows: qHTS for differential inhibitors of proliferation of Plasmodium falciparum line D10 (AID 1877).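 For activity change, negative = inhibition: plate controls were vehicle wells for no effect and reference inhibitor wells for full effect.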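 Note: parasites grown with compound for 72 h before DNA staining.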 Note: potency is the fitted concentration of half-maximal effect.
The target in test [6] is Ferritin light chain (Equus caballus) (UniProt P02791). Kind of test: qHTS Validation Assay for Identification of Novel General Anesthetics (AID 2323). Note: % is set by controls: 0 for no effect and ±100 for the full control effect. In outline: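 Apoferritin from horse spleen (10 uM) was mixed with 1-aminoanthracene at 50% saturation in PBS, then compounds were added. After 10 min at room temperature, fluorescence was read (ex 380 nm, em 535 nm) and normalized to free-probe and complex controls.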
Ferritin light chain (Equus caballus), sequence (P02791 2-175 limits assumed): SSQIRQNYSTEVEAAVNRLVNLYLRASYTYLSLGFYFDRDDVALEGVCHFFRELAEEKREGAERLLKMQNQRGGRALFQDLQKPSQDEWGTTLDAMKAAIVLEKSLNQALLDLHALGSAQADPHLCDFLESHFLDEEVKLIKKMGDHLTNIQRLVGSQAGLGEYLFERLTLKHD

In test [7] the target is ATP-dependent DNA helicase Q1 (Homo sapiens) (UniProt P46063). Kind of test: qHTS Validation Assay for Inhibitors of RecQ-Like Dna Helicase 1 (RECQ1) (AID 2353).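 Note: plate controls were DMSO vehicle for no effect and enzyme-free control for full effect.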 In outline: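 RECQ1T1 50 nM; forked duplex (20 bp + 30-nt ss tails) 200 nM, ATP 2 mM final; pH 8.0, 2 mM MgCl2, 2.5 ug/ml poly(dI-dC); 15 min compound preincubation; discontinuous kinetic read over 2 h at RT.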
ATP-dependent DNA helicase Q1 (Homo sapiens), sequence (P46063 whole entry, looked up): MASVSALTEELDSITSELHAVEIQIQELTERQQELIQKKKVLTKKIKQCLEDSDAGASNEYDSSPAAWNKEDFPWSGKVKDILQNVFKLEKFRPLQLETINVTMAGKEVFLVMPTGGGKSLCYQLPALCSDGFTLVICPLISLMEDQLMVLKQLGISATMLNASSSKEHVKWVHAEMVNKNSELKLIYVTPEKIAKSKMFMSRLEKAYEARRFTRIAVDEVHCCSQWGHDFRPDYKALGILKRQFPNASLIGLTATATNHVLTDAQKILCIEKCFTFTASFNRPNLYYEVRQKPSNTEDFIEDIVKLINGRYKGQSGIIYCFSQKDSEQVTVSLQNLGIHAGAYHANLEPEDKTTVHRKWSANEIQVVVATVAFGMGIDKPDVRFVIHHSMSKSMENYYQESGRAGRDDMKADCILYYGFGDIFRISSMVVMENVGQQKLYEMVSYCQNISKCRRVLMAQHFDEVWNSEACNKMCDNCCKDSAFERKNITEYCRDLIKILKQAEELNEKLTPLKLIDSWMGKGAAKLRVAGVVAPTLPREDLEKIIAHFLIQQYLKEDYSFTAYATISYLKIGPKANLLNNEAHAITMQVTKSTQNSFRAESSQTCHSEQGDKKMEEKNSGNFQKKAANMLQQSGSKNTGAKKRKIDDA

Test [8] in a line: Validation screen for inhibitors of Lassa infection (AID 463096; calls by dose curve; note: % is set by controls: 0 for no effect and ±100 for the full control effect).
Test [9] can be described thus: Quantitative high throughput screen for delayed death inhibitors of the malarial parasite plastid, 96 hour incubation (AID 488745). Note: nearly all actives have a fitted effect of over 70% in size. Note: potency is the fitted concentration of half-maximal effect. In outline:
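Readout is firefly luciferase luminescence from an integrated reporter in P. falciparum; lower signal marks inhibited growth. Cultures at 2% hematocrit and 0.1% parasitemia were treated with compound across two generations (96 h, 37 C, 5% CO2).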

The target in test [10] is M-phase phosphoprotein 8 (Homo sapiens) (UniProt Q99549). Kind of test: qHTS Validation Assay for Inhibitors for MPP8 Chromodomain Interactions with Methylated Histone Tails (AID 488949). Note: nearly all actives have a fitted effect of over 55% in size. Note: potency is the fitted concentration of half-maximal effect. In outline: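 Disruption of the preformed MPP8–trimethyl-H3K9 peptide complex (both 50 nM, 30 min, RT) is measured after 30 min compound exposure, using AlphaScreen proximity beads; aurintricarboxylic acid titration serves as plate control.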
M-phase phosphoprotein 8 (Homo sapiens), sequence (Q99549 whole entry, looked up): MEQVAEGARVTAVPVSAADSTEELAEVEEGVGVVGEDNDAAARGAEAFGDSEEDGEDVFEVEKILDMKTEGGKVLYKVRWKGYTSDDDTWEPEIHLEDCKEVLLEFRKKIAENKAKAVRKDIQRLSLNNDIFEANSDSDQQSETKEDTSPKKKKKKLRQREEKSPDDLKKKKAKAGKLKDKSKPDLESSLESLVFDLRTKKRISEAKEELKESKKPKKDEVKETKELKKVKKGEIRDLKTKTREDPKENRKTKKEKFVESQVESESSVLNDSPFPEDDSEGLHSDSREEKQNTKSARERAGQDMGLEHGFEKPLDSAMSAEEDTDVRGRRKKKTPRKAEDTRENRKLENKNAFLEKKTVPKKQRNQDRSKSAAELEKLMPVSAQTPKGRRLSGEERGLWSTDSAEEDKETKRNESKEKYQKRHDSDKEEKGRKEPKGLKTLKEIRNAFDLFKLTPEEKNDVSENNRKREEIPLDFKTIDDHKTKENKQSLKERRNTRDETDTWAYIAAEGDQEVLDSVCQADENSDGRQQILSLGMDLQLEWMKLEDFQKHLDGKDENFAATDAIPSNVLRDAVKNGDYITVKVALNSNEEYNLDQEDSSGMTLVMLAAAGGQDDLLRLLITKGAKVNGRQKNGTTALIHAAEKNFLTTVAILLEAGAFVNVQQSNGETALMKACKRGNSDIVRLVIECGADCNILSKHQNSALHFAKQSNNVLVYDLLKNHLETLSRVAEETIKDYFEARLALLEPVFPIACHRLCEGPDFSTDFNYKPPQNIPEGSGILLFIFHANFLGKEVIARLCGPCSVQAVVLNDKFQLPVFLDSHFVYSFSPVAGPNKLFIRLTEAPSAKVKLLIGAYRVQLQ

Test [11] deals with Transient receptor potential cation channel subfamily V member 1 (Homo sapiens) (UniProt Q8NER1). Briefly: HTS Assay for Compounds that Act as Enhancers of the Vanilloid Receptor 1 (AID 488979). Note: 0% is about no effect. The method, boiled down: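 TRPV1 cells loaded with Fluo-8 calcium dye; compound added and Ca2+ signal (ex 480/em 520 nm) followed 3 min, then capsaicin at EC20 added and read 2 more min to detect enhancement.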
Transient receptor potential cation channel subfamily V member 1 (Homo sapiens), sequence (Q8NER1 whole entry, looked up): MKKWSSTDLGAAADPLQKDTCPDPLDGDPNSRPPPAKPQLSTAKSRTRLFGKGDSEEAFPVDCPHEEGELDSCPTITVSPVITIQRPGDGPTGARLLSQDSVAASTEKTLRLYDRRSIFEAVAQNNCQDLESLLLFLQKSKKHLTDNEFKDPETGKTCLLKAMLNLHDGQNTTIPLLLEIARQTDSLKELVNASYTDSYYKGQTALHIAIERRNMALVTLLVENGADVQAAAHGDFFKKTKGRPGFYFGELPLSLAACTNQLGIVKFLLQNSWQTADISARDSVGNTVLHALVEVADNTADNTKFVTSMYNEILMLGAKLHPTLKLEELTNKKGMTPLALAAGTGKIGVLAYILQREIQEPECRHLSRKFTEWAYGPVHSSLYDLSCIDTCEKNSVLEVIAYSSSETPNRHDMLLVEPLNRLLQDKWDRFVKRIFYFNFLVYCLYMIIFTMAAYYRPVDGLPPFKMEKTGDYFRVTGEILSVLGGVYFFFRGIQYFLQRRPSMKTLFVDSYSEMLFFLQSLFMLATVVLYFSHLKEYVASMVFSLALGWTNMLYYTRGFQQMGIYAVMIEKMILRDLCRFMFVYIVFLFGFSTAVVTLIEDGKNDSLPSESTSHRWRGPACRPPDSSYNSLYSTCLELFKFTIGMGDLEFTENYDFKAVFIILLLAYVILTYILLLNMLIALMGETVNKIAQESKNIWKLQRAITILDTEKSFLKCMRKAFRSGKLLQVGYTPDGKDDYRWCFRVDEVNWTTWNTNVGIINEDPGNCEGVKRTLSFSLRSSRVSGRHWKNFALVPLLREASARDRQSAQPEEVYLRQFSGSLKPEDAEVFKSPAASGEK

The target in test [12] is Thyrotropin receptor (Homo sapiens) (UniProt P16473). Briefly: qHTS Assay for Antagonists of the Thyroid Stimulating Hormone Receptor (AID 488980). Note: 0% is about no effect. In outline:
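Cells expressing human TSHR (HEK293) are dispensed in HBSS/HEPES containing 70 uM RO 20-1724, compound is added, then TSH at EC80 (4 nM final). Antibody in lysis buffer follows, 30 minutes at room temperature before HTRF detection.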

Test [13] concerns the target Galactokinase (Homo sapiens) (UniProt P51570). Briefly: qHTS Validation Assay for Inhibitors of Human Galactokinase (GALK) (AID 493189). Note: 0% is about no effect. In outline:
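Compounds were pin-transferred into ATP buffer, then GALK-galactose mix was added (final 5 nM enzyme, 100 uM galactose, 35 uM ATP). After 1 h at room temperature, remaining ATP was measured luminescently.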

Test [14] can be described thus: Validation screen for small molecules that induce DNA re-replication in SW480 colon adenocarcinoma cells (AID 504364). Note: 0% is about no effect. In outline: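 Image-based qHTS: compounds were incubated with SW480 cells for 48 hr, nuclei stained with Hoechst, and per-nucleus fluorescence intensity scanned to flag cells with excess DNA content.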
A short description of test [15]: qHTS Assay for Lipid Storage Modulators (AID 1519; calls by dose curve). The settings on record: Drosophila S3 cells, BODIPY lipid droplet/cell ratio, laser cytometry, cells loaded with oleic acid; for activity change, negative = inhibition: at 57.5 µM (top of the series). In outline:
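Cells seeded at 5,000 per well were treated with compounds over a concentration series and loaded with oleic acid (400 uM, as added). Lipid droplet fluorescence (488 nm excitation, 500-530 nm channel) was read by laser-scanning cytometry and normalized to 20 uM Triacsin C.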

The nature of test [16]: Primary qHTS for inhibitors of SARS-S pseudo-typed particle cell entry (AID 1479145; calls by dose curve; note: potency is the fitted concentration of half-maximal effect; nearly all actives have a fitted effect of over 45% in size). The following applies: outcome: dose series up to 57.1 µM unless noted.
Setting [17] is: measured here: cell count channel max response.
Setting [18] is: measured here: lipid channel max response.

DNA repair nuclease/redox regulator APEX1 (Homo sapiens), sequence (P27695 whole entry, looked up): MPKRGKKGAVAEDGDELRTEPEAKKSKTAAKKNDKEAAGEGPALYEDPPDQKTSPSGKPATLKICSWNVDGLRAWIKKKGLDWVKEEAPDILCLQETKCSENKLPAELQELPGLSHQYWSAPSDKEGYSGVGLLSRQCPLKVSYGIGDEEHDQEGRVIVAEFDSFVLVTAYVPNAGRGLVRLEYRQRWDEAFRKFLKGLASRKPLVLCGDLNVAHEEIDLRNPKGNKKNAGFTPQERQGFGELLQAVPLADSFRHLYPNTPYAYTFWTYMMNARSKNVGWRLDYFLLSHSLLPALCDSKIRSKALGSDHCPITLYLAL
Galactokinase (Homo sapiens), sequence (P51570 whole entry, looked up): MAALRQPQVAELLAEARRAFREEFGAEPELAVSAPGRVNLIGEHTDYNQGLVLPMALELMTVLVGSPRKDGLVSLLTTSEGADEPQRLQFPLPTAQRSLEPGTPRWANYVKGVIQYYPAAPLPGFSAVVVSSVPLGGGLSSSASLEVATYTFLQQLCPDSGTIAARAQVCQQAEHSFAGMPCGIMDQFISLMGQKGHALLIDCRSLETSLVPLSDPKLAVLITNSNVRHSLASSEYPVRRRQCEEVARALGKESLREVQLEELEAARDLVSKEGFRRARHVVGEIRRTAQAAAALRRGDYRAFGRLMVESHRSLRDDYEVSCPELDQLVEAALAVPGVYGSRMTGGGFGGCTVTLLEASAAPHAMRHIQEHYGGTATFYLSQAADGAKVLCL
Thyrotropin receptor (Homo sapiens), sequence (P16473 whole entry, looked up): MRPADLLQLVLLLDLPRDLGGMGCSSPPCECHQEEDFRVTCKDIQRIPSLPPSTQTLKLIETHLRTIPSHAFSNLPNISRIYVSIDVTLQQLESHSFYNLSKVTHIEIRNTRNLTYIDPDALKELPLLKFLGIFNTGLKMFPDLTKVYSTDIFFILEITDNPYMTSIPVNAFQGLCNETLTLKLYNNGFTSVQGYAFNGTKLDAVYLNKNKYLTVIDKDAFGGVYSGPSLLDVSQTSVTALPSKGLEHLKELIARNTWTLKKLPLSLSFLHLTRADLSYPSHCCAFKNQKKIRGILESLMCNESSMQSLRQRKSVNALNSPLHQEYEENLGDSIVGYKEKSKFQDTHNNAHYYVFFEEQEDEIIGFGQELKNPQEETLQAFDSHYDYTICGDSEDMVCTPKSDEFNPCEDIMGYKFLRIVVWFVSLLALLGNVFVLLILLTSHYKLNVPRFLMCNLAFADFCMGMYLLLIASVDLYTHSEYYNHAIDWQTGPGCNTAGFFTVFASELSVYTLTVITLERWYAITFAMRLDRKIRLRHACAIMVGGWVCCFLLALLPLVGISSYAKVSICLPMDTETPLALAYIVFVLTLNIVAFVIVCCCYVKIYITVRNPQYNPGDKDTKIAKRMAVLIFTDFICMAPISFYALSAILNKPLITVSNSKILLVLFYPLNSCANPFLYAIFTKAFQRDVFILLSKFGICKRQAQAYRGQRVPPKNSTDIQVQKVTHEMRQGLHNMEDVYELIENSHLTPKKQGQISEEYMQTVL

Turning to `COc1ccc2c(c1O)-c1cccc3c1C(C2)N(C)CC3` (configuration not stated), the outcome in [1], in [3], in test [7], in test [11], in test [12] and in test [13] was inactive. In addition, the outcome in test [14] was inactive. Besides, the Potency result in [2], in test [4], in test [6], in test [8] and in [9] was “inactive” each time. The values for the Potency in [5] and in test [10] were 14.1 µM (active) and 44.7 µM (active), respectively.
For `CN1CCC23CCCC[C@H]2C1Cc1ccc(O)cc13` (some centres not stated), the molecule was called inactive in test [1], in test [3], in test [7], in test [11], in [12] and in test [13]. In addition, the molecule was classed as inactive in test [14]. Besides, in [15], the activity change, negative = inhibition was 0.333% (inactive). The values for the max response in test [15] (setting [17]) and in [15] (setting [18]) were 15.7% and 15.2%, respectively. For the same molecule, the Potency result in test [2], in [5], in test [6], in test [8], in [9] and in test [10] was “inactive” in each case.
`C[C@H]1OC[C@@H](C[N+](C)(C)C)O1`: the molecule was classed as inactive in test [1], in test [3], in test [7], in test [11], in test [12] and in test [13]. For the same molecule, in test [14], the result was inactive. Moreover, the Potency entry in test [2], in [4], in test [5], in test [6], in [8] and in test [9] was “inactive” in each case. Moreover, in test [10], the Potency result is “inactive”.
For the molecule `CCNC(=O)[C@H]1O[C@@H](n2cnc3c(N)ncnc32)[C@H](O)[C@H]1O`, the result in test [1], in test [3], in test [7], in [11], in [12] and in test [13] was inactive. The outcome in test [14] was inactive. Further, the Potency entry in [2], in test [4], in [5], in [6], in test [8] and in test [9] was “inactive” throughout. Besides, the Potency entry in test [10] was “inactive”.
`Oc1ccc2c3c1O[C@H]1[C@@H](O)CC[C@@]4(O)C(C2)N(CC2CCC2)CCC314` (some centres not stated): the outcome in [1], in test [3], in [7], in [11], in [12] and in [13] was inactive. Further, the outcome in [14] was inactive. Besides, the Potency entry in test [2], in test [4], in test [5], in test [6], in [8] and in test [10] was “inactive” each time.
As for `Cc1cc(/C=C/C#N)cc(C)c1Nc1ccnc(Nc2ccc(C#N)cc2)n1`, the Potency in test [16] was 22.4 µM (active).
Regarding `CCCN(CCC)C(=O)Cc1c(-c2ccc(Cl)cc2)nc2c(Cl)cc(Cl)cn12`, the molecule was classed as inactive in test [1], in test [3], in test [7], in test [11], in test [12] and in [13]. For the same molecule, the result in [14] was inactive. The activity change, negative = inhibition in test [15] was 1.58% (inactive). For the same molecule, the max response is -21.2% in test [15] (setting [17]) and -20.1% in test [15] (setting [18]). Moreover, the Potency result in test [2], in test [4], in test [8], in test [9] and in [10] was “inactive” in each case.
For the molecule `NNCc1cccc(O)c1`, the result in [1], in test [3], in test [7], in test [11], in test [12] and in [13] was inactive. Further, the call in [14] was inactive. In addition, the Potency entry in [2], in test [4], in test [6], in [8] and in test [10] was “inactive” throughout. Also, in test [5], the Potency was 14.1 µM (active).
As for `C#CCN(C)C(C)Cc1ccccc1` (configuration not stated), the molecule was classed as inactive in [1], in test [3], in test [7], in [11], in test [12] and in [13]. In addition, the call in [14] was inactive. Moreover, in [15], the activity change, negative = inhibition is 2.75% (inactive). Also, the max response in test [15] (setting [17]) came to 64.3%; in [15] (setting [18]), 65.5%. The Potency result in [2], in test [4], in test [5], in test [8], in test [9] and in test [10] was “inactive” each time.
On to `CCCN1CCC[C@@H]2Cc3n[nH]cc3C[C@H]21`, for which the call in test [1], in test [3], in test [7], in [11], in test [12] and in test [13] was inactive. Moreover, the outcome in test [14] was inactive. In test [15], the activity change, negative = inhibition is 3.49% (inactive). For the same molecule, the max response was determined as 9.58% in [15] (setting [17]) and 14.1% in test [15] (setting [18]). Further, the Potency result in test [2], in test [4], in [5], in test [6], in test [8] and in test [9] was “inactive” in each case. Besides, in test [10], the Potency result is “inactive”.
`CCCN(CCC)[C@@H]1CCc2c(F)ccc(O)c2C1`: the molecule was classed as inactive in test [1], in test [3], in [7], in [11], in test [12] and in test [13]. The call in [14] was inactive. Moreover, the Potency entry in test [2], in test [4], in test [6] and in [8] was “inactive” each time. Further, the Potency in test [5] is 2.24 µM (active); in test [9], 2.62 µM (active).
Consider `CC(C)(O)C1C2OC(=O)C1[C@]1(O)C[C@H]3O[C@]34C(=O)O[C@H]2[C@]14C` (some centres not stated) (tested in a mixture with another compound), for which the result in test [1], in test [3], in [7], in [11], in test [12] and in test [13] was inactive. In addition, the result in test [14] was inactive. The Potency result in test [2], in test [5], in [6], in test [8], in test [9] and in [10] was “inactive” throughout.
Turning to `Nc1ncnc2c1ncn2[C@@H]1O[C@H](COP(=O)(O)CP(=O)(O)OP(=O)(O)O)[C@H](O)[C@H]1O`, the result in test [1], in test [3], in [7], in test [11], in test [12] and in test [13] was inactive. Also, the result in test [14] was inactive. Besides, the Potency entry in test [2], in test [4], in [5], in [6], in [9] and in [10] was “inactive” throughout.
